Inconclusive results are not listed. Where a call stands in place of a potency, no number is given. The source made the active and inactive calls. Calls come from the whole dose curve; as a rule, active = well fitted curve in the direction sought with a large enough effect; inconclusive = small, poorly fitted or top-dose-only effect, or another doubt; inactive = no such curve, though single readings can be large; an effect the other way counts as inactive or inconclusive.
Target: Luciferin 4-monooxygenase (Photinus pyralis) (UniProt P08659)
Assay: Primary firefly luciferase (FLuc) qHTS assay for identification of artifact compounds. (AID 1845220); note: nearly all actives have a fitted effect of over 60% in size
Settings: purified firefly luciferase, luminescence, 5 min; series mostly up to 54.1 µM
Procedure, shortened: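 Compounds sat 15 min at room temperature with 10 uM luciferin and 10 uM ATP (pH 7.6 Tris acetate). Firefly luciferase (10 nM final) was then added, and luminescence was read 5 min later. Data normalized to no-enzyme and DMSO controls were Hill-fitted.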
Potency is the fitted concentration of half-maximal effect.

Question: Which Potency does the source give for `CC(C)S(=O)(=O)c1ccc2nccc(Nc3ccc4scnc4c3)c2c1` here?
Answer: Its Potency is “inactive”.

Question: With `CC(C)=CCC[C@](C)(O[C@@H]1O[C@H](CO[C@@H]2OC[C@@H](O)[C@H](O)[C@H]2O)[C@@H](O)[C@H](O)[C@H]1O)[C@H]1CC[C@]2(C)[C@@H]1[C@H](O)C[C@@H]1[C@@]3(C)CC[C@H](O[C@@H]4O[C@H](CO)[C@@H](O)[C@H](O)[C@H]4O)C(C)(C)[C@@H]3CC[C@]12C` as the molecule, how does the Potency read?
Answer: The Potency was “inactive”.

Question: Which Potency does the source give for `CC(C)NC(=O)COc1cccc(-c2nc(Nc3ccc4[nH]ncc4c3)c3ccccc3n2)c1` here?
Answer: The Potency was “inactive”.

Question: Which Potency does the source give for `CC[C@@H]1C[C@]1(NC(=O)[C@@H]1C[C@@H]2CN1C(=O)[C@H](C(C)(C)C)NC(=O)OCC(C)(C)CCCCc1cccc3c1CN(C3)C(=O)O2)C(=O)NS(=O)(=O)C1CC1` here?
Answer: Its Potency is “inactive”.

Question: For `O=C([C@@H](Cc1cccc(C(F)(F)F)c1)NS(=O)(=O)c1cc(F)c2c(c1)CCNC2)N1CCCC1`, which Potency is on record?
Answer: Its Potency is “inactive”.

Question: Which Potency does the source give for `CC(O)(C(=O)C1CC1(CO)COC1OC(CO)C(O)C(O)C1O)C1C(O)CC2C3CC=C4CC(O)CC(O)C4(C)C3C(O)CC21C` (configuration not stated) here?
Answer: Its Potency is “inactive”.

Question: Which Potency does the source give for `CCN1CCN(Cc2ccc(NC(=O)c3ccc(C)c(Oc4ncnc5[nH]c(C)cc45)c3)cc2C(F)(F)F)CC1` here?
Answer: Its Potency is “inactive”.

Question: Which Potency does the source give for `Cc1ccnn1-c1ccc(C(=O)N2CCN(S(=O)(=O)c3ccc(Cl)c(C(F)(F)F)c3)CC2)cc1` here?
Answer: Its Potency is “inactive”.

Question: Which Potency does the source give for `C=C1/C(=C/C=C2\CCC[C@]3(C)[C@@H]([C@@H](C)OCCC(O)(CC)CC)CC[C@@H]23)C[C@@H](O)C[C@@H]1O` here?
Answer: The Potency was “inactive”.

Question: With `Cn1ncnc1[C@@H]1c2n[nH]c(=O)c3cc(F)cc(c23)N[C@H]1c1ccc(F)cc1` as the molecule, how does the Potency read?
Answer: Its Potency is “inactive”.

Question: For `CC(C)(C)c1ccc(-c2nc3c(N4CCN(Cc5ccc6nccnc6c5)CC4)cccc3[nH]2)cc1`, which Potency is on record?
Answer: Its Potency is 1.51 µM (active).

Question: With `COc1cc(F)c(C(C)C)cc1-c1ccc(C(F)(F)F)cc1CN1C(=O)OC(c2cc(C(F)(F)F)cc(C(F)(F)F)c2)C1C` (configuration not stated) as the molecule, how does the Potency read?
Answer: Its Potency is “inactive”.

Test system: not listed separately
Assay: Primary fluorescence-based thiol-reactive (MSTI) qHTS assay for identification of artifact compounds. (AID 1845221); note: nearly all actives have a fitted effect of over 65% in size
Settings: MSTI thiol-reactivity probe, 1 h; series mostly up to 53.8 µM
Procedure, shortened: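 First, 4 uM MSTI in 2% DMSO/PBS pH 7.4 was dispensed; next, compounds were added; then plates sat 1 h at room temperature without light. Finally, emission at 598 nm was recorded.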

Question: Which Potency does the source give for `O=C(Nc1nnc(-c2ccc3c(c2)OCCO3)o1)C1CCCCC1` here?
Answer: Its Potency is “inactive”.

Question: Which Potency does the source give for `CC(C)n1c(=O)c(C(=O)NC2CC3CCC(C2)N3C[C@@H](O)CN(C)S(C)(=O)=O)cc2ccccc21` (some centres not stated) here?
Answer: The Potency was “inactive”.

Question: For `NCC1CCN(c2nccc(-c3ccc4ccccc4c3)n2)CC1`, which Potency is on record?
Answer: Its Potency is “inactive”.

Question: With `CC(C)S(=O)(=O)c1ccc2nccc(Nc3ccc4scnc4c3)c2c1` as the molecule, how does the Potency read?
Answer: The Potency was “inactive”.

Question: With `CCC(C)CC(=O)OC1C(=O)C(CO)=CC(O)C1C(C)C` (configuration not stated) as the molecule, how does the Potency read?
Answer: Its Potency is “inactive”.

Question: For `CC(C)=CCC[C@](C)(O[C@@H]1O[C@H](CO[C@@H]2OC[C@@H](O)[C@H](O)[C@H]2O)[C@@H](O)[C@H](O)[C@H]1O)[C@H]1CC[C@]2(C)[C@@H]1[C@H](O)C[C@@H]1[C@@]3(C)CC[C@H](O[C@@H]4O[C@H](CO)[C@@H](O)[C@H](O)[C@H]4O)C(C)(C)[C@@H]3CC[C@]12C`, which Potency is on record?
Answer: Its Potency is “inactive”.

Question: For `COc1cc(-n2cnc3cc(-c4ccc(Cl)cc4)sc3c2=O)ccc1OCCN1CCCC1`, which Potency is on record?
Answer: The Potency was “inactive”.

Question: Which Potency does the source give for `CCc1ccc(-c2nc(CSCC(=O)NCCc3ccccc3)c(C)o2)cc1` here?
Answer: Its Potency is “inactive”.

Question: For `CC(C)NC(=O)COc1cccc(-c2nc(Nc3ccc4[nH]ncc4c3)c3ccccc3n2)c1`, which Potency is on record?
Answer: Its Potency is “inactive”.

Question: With `CC(=O)O[C@@H]1[C@@H](OC(C)=O)[C@H](C)O[C@@H](O[C@H]2[C@@H]3C=CO[C@@H](O[C@@H]4O[C@H](CO)[C@@H](O)[C@H](O)[C@H]4O)[C@@H]3[C@@]3(CO)O[C@@H]23)[C@@H]1OC(=O)/C=C/c1ccccc1` as the molecule, how does the Potency read?
Answer: The Potency was “inactive”.

Question: With `COc1ccccc1-c1ccc(-c2cn(C(=O)N3CCCCC3Cc3ccccc3)nn2)cc1` (configuration not stated) as the molecule, how does the Potency read?
Answer: Its Potency is “inactive”.

Question: For `CC[C@@H]1C[C@]1(NC(=O)[C@@H]1C[C@@H]2CN1C(=O)[C@H](C(C)(C)C)NC(=O)OCC(C)(C)CCCCc1cccc3c1CN(C3)C(=O)O2)C(=O)NS(=O)(=O)C1CC1`, which Potency is on record?
Answer: Its Potency is “inactive”.

Question: Which Potency does the source give for `COc1ccccc1C(=O)Nc1cccc(NC(=O)c2cccc(C)c2)c1` here?
Answer: The Potency was “inactive”.

Question: With `COC1CC(=O)C23C(=O)NC(CC(C)C)C2C(C)C(C)=CC3/C=C(\C)CCCC1O` (configuration not stated) as the molecule, how does the Potency read?
Answer: The Potency was “inactive”.

Question: Which Potency does the source give for `CNc1nc(Nc2ccc(C(=O)N3CCOCC3)cc2OC)nc2[nH]cc(Cl)c12` here?
Answer: Its Potency is 1.68 µM (active).

Question: Which Potency does the source give for `O=C([C@@H](Cc1cccc(C(F)(F)F)c1)NS(=O)(=O)c1cc(F)c2c(c1)CCNC2)N1CCCC1` here?
Answer: Its Potency is “inactive”.

Question: With `CC(C)c1ccc(-c2cc(=O)c3ccccc3o2)cc1` as the molecule, how does the Potency read?
Answer: Its Potency is “inactive”.

Question: With `Cc1ccc(-c2ncccn2)c(C(=O)N2C[C@H](COc3ccc(F)cn3)CC[C@H]2C)c1` as the molecule, how does the Potency read?
Answer: The Potency was “inactive”.

Question: With `CC(O)(C(=O)C1CC1(CO)COC1OC(CO)C(O)C(O)C1O)C1C(O)CC2C3CC=C4CC(O)CC(O)C4(C)C3C(O)CC21C` (configuration not stated) as the molecule, how does the Potency read?
Answer: Its Potency is “inactive”.

Question: With `CCC(C)C(=O)OC1C(C)C2(O)C(C=C(CO)CC3(O)C(=O)C(C)=CC32)C2C(C)(C)C12OC(=O)C(C)C` (configuration not stated) as the molecule, how does the Potency read?
Answer: The Potency was “inactive”.

Question: Which Potency does the source give for `COC1CCN(c2cccc(-c3cc(NC(C)=O)nc(-n4nc(C)cc4C)n3)n2)CC1` here?
Answer: The Potency was “inactive”.

Question: With `CCN1CCN(Cc2ccc(NC(=O)c3ccc(C)c(Oc4ncnc5[nH]c(C)cc45)c3)cc2C(F)(F)F)CC1` as the molecule, how does the Potency read?
Answer: Its Potency is “inactive”.

Question: With `COc1ccc(OC)c(-c2ccc(NC(=O)c3ccncc3F)cc2)c1` as the molecule, how does the Potency read?
Answer: Its Potency is “inactive”.

Question: For `Cc1cc(C(=O)Nc2cc(Nc3ccc4c(/C=C/c5ccccn5)n[nH]c4c3)ccc2F)n(C)n1`, which Potency is on record?
Answer: Its Potency is 11.9 µM (active).

Question: For `Cc1ccc(O)cc1Nc1ccnc(Nc2cccc(C(N)=O)c2)n1`, which Potency is on record?
Answer: Its Potency is “inactive”.

Question: For `Cc1ccnn1-c1ccc(C(=O)N2CCN(S(=O)(=O)c3ccc(Cl)c(C(F)(F)F)c3)CC2)cc1`, which Potency is on record?
Answer: Its Potency is “inactive”.

Question: With `C=C1/C(=C/C=C2\CCC[C@]3(C)[C@@H]([C@@H](C)OCCC(O)(CC)CC)CC[C@@H]23)C[C@@H](O)C[C@@H]1O` as the molecule, how does the Potency read?
Answer: Its Potency is “inactive”.

Question: Which Potency does the source give for `Cn1ncnc1[C@@H]1c2n[nH]c(=O)c3cc(F)cc(c23)N[C@H]1c1ccc(F)cc1` here?
Answer: Its Potency is “inactive”.

Question: Which Potency does the source give for `CC(C)(C)c1ccc(-c2nc3c(N4CCN(Cc5ccc6nccnc6c5)CC4)cccc3[nH]2)cc1` here?
Answer: Its Potency is 6.7 µM (active).

Question: For `COc1cc(F)c(C(C)C)cc1-c1ccc(C(F)(F)F)cc1CN1C(=O)OC(c2cc(C(F)(F)F)cc(C(F)(F)F)c2)C1C` (configuration not stated), which Potency is on record?
Answer: The Potency was “inactive”.

From PubChem BioAssay (NCATS)
